Pf growth 48h – Primary qHTS for delayed death inhibitors of the malarial parasite plastid, 48 hour incubation; Potency, µM (titrated, usually from 28.7 µM), inactives show at the highest dose activity change, negative = inhibition, actives largely listed as inhibitors; P. falciparum luciferase growth in erythrocytes, 48 h; 310,000 compounds, 5.9% hits; AID 504832, 2011; also: potency is read from the fitted curve at half-maximal effect; % is scaled to controls: 0 for no effect and ±100 for the full control effect
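Here the parasites carry a stable luciferase gene and grow inside erythrocytes in Albumax-based RPMI medium with compound for one erythrocytic cycle. Activity is scored as loss of luminescent signal.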
Shiga inhibitor – A qHTS for Small Molecule Inhibitors of Shiga Toxin. Vero cells, Shiga toxin protein synthesis inhibition reporter. inhibition, % at 38.7 µM. 290,000 compounds, 9.2% hits. AID 2315, 2010; in the data active = inhibition mostly above about 28%, no sharp cut-off; inactive = mostly below about 43%; also: 0% is about no effect
Pf growth 96h – Primary qHTS for delayed death inhibitors of the malarial parasite plastid, 96 hour incubation | P. falciparum luciferase reporter growth, 96 h | Potency, µM (top dose mostly 28.7 µM), inactives show at the top dose activity change, negative = inhibition, actives largely listed as inhibitors | 320,000 compounds, 6.9% hits | AID 504834, 2011; also: potency is read from the fitted curve at half-maximal effect; % is scaled to controls: 0 for no effect and ±100 for the full control effect
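Parasite growth measured via integrated firefly luciferase reporter in P. falciparum. Infected erythrocytes at 2% hematocrit, 0.05% parasitemia final were treated 96 hours at 37 C under 5% CO2, and luminescence was read.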
Cycloheximide cs – Cycloheximide Counterscreen for Small Molecule Inhibitors of Shiga Toxin | 300,000 compounds, 12% hits | max response, % | AID 2314, 2010 | cell reporter, cycloheximide protein synthesis inhibition counterscreen; in the data active = max response mostly above about 13%, no sharp cut-off; inactive = mostly below about 14%; also: read at 38.3 µM for the half of the compounds with a filed dose; 0% is about no effect
SARS PLP yeast – qHTS of Yeast-based Assay for SARS-CoV PLP; S. cerevisiae expressing SARS-CoV PLpro, growth rescue; Potency, µM (doses to about 32.9 µM), for inactives: top-dose activity, positive = growth rescue, usual class: activators; 330,000 compounds, 0.19% hits; AID 485353, 2010; calls by dose curve; also: potency is read from the fitted curve at half-maximal effect; 0% is about no effect; nearly all actives have a fitted effect of over 55% in size
AMA1 RON2 block – qHTS for Inhibitors of AMA1-RON; Towards Development of Antimalarial Drug Lead: Primary Screen | Plasmodium falciparum AMA1 (3D7) - RON2 peptide interaction | AlphaScreen AMA1-biotinylated RON2 peptide binding | Potency, µM (series often up to 58.2 µM), for inactives: at the highest dose activity change, negative = inhibition, hits mostly inhibitors | 360,000 compounds, 0.2% hits;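 also: potency is read from the fitted curve at half-maximal effect; 0% = vehicle wells and -100% = peptide control; nearly all actives have a fitted effect of over 45% in size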
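AMA1 (3D7) with his tag at 25 nM final met compounds first, then biotinylated RON2 peptide at 25 nM; detection used donor plus acceptor beads, 10 µg/mL apiece, read by AlphaScreen after 30 min at room temperature.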
* = called active by the depositor; ! = not confirmed by another sample; [ ] = dose if it differs, or a comment. Only some compounds are listed: those with a hit (about 19% of all), similar ones and a draw of the others. Unless noted, calls follow the shape of the dose curve; as a rule, active = well fitted curve in the direction sought with a large enough effect; inconclusive = small, poorly fitted or top-dose-only effect, or another doubt; inactive = no such curve, though single readings can be large; an effect the other way counts as inactive or inconclusive.

`COc1ccc(C)cc1NCc1cc(=O)oc2cc(-c3ccccc3)c(O)cc12` gave Pf growth 48h 1.5µM*, Shiga inhibitor 26, Pf growth 96h 1µM*, Cycloheximide cs 11, SARS PLP yeast 0% and AMA1 RON2 block 10%.
`Cc1ccc(S(=O)(=O)Nc2ccccc2C(=O)N2CCCCC2C)c(C)c1NS(C)(=O)=O` (stereo unspecified) gave Pf growth 48h 0%, Shiga inhibitor 9, Pf growth 96h -4%, Cycloheximide cs -2, SARS PLP yeast -12% and AMA1 RON2 block 1%.
For COc1ccc2c(c1)nc(-c1cccc(Br)c1)c(=O)n2C(c1ccccn1)c1nc2ccccc2[nH]1 (stereo unspecified) the results were AMA1 RON2 block 93%.
Screening CC1(c2cnc(Nc3ccccc3)s2)CCC(=O)O1 (stereo unspecified) returned Pf growth 48h 53%, Shiga inhibitor 64*, Pf growth 96h 47%, Cycloheximide cs 34* and AMA1 RON2 block -1%.
Screening COc1ccc(/C=N/NC(=O)c2cnccn2)c(OC)c1OC returned Pf growth 48h 40%, Shiga inhibitor 16, Pf growth 96h 18%, Cycloheximide cs 20, SARS PLP yeast 0% and AMA1 RON2 block 44%.
Screening COc1ccc(C(C(=O)NCc2ccccc2)N(C(=O)c2snc(C(N)=O)c2N)C2CCCC2)cc1 (stereo unspecified) returned Pf growth 48h 15µM*, Shiga inhibitor 12, Pf growth 96h 67%, Cycloheximide cs -2, SARS PLP yeast 1% and AMA1 RON2 block -3%.
For CC1Cc2nc(SCC(=O)NCC3CCCO3)n(-c3ccc(F)cc3)c(=O)c2S1 (stereo unspecified) the results were Pf growth 48h 8.3µM*, Shiga inhibitor -2, Pf growth 96h 3.7µM*, Cycloheximide cs -3, SARS PLP yeast -3% and AMA1 RON2 block -8%.
Screening CC[C@H]1O[C@H](C)CC2=C1C(=O)OC(C)(C)O2 returned AMA1 RON2 block 3%.
COc1ccccc1C/C(N)=N/OC(=O)c1ccc(C)c([N+](=O)[O-])c1 was read as Pf growth 48h inconclusive, Shiga inhibitor 5, Pf growth 96h inconclusive, Cycloheximide cs -4, SARS PLP yeast -32% and AMA1 RON2 block -12%.
`CC(C)(C)SCCNC(=O)/C=C/c1cccc([N+](=O)[O-])c1` gave Pf growth 48h 42%, Shiga inhibitor 66*, Pf growth 96h 16%, Cycloheximide cs 26*, SARS PLP yeast -9% and AMA1 RON2 block 1%.
`CNC(=S)N(Cc1cccs1)Cc1cc2cc(OC)ccc2[nH]c1=O` gave Pf growth 48h inconclusive, Shiga inhibitor -15, Pf growth 96h 7.4µM*, Cycloheximide cs 0, SARS PLP yeast 11% and AMA1 RON2 block -8%.
CC(=O)Nc1ccc(Nc2ccc([N+](=O)[O-])cn2)cc1 was read as Pf growth 48h 17%, Shiga inhibitor 37, Pf growth 96h inconclusive, Cycloheximide cs 6, SARS PLP yeast 0% and AMA1 RON2 block -19%.
`CC(NC(=O)COC(=O)CNS(=O)(=O)/C=C/c1ccccc1)c1ccccc1` (stereo unspecified) gave Pf growth 48h -13%, Pf growth 96h 8%, SARS PLP yeast 3%[6.58 µM] and AMA1 RON2 block 0%.
For NC(=O)c1ccc[n+](Cc2ccccc2)c1 the results were Pf growth 48h 7%, Shiga inhibitor 14, Pf growth 96h -15%, Cycloheximide cs -2, SARS PLP yeast 0% and AMA1 RON2 block 10%.
`Cc1ccc(C)c(NC(=O)CN(C)C(=O)c2cc(C3CC3)nn2-c2ccccc2)c1` gave SARS PLP yeast -2% and AMA1 RON2 block 1%.
COc1ccc(-c2noc(-c3csc([C@@H]4O[C@H](CO)[C@H](O)[C@H](O)[C@H]4O)n3)n2)cc1OC was read as AMA1 RON2 block 12%.
Screening CS(=O)(=O)c1ccc(S(=O)(=O)N2CCN(C(=O)C(O)c3ccccc3)CC2)cc1 (stereo unspecified) returned AMA1 RON2 block 5%.
`O=C(Nc1ccc(Cl)cc1)C(c1ccccc1)N(CCO)CCO` (stereo unspecified) gave Pf growth 48h 4%, Shiga inhibitor 13, Pf growth 96h 37%, Cycloheximide cs 3, SARS PLP yeast 4% and AMA1 RON2 block 6%.
Screening O=C(O/N=C/c1ccc(Br)cc1)c1ccc(F)cc1 returned AMA1 RON2 block -15%.
For COc1ccccc1C1C=C(c2ccccc2)Nc2nnnn21 (stereo unspecified) the results were Pf growth 48h 24%, Shiga inhibitor 165*, Pf growth 96h -19%, Cycloheximide cs 17, SARS PLP yeast 3% and AMA1 RON2 block -5%.
`Cc1ccc(/C=C/C(=O)N2CCCN(C(=O)/C=C/c3ccc(C)cc3)CC2)cc1` gave Pf growth 48h 13%, Shiga inhibitor 34, Pf growth 96h inconclusive, Cycloheximide cs 16*, SARS PLP yeast 14% and AMA1 RON2 block -1%.
For Cc1ccc(S(=O)(=O)N2CCN(C(C)C(=O)Nc3ccccc3-c3ccccc3)CC2)cc1 (stereo unspecified) the results were Pf growth 48h 9.3µM*, Shiga inhibitor 2, Pf growth 96h 7.4µM*, Cycloheximide cs -2, SARS PLP yeast 17% and AMA1 RON2 block -5%.
`CCCCCCCCCCCCCCCCn1cc[n+](C)c1` gave Pf growth 48h 3.3µM*, Shiga inhibitor -19, Pf growth 96h 2.1µM*!, Cycloheximide cs -2, SARS PLP yeast -1% and AMA1 RON2 block 2%.
For N#Cc1ccccc1OCC(=O)Nc1nc(-c2ccccn2)cs1 the results were AMA1 RON2 block -11%.
For CCNC(=O)C1(C)CCN(C(=O)c2c(F)ccc(C)c2F)C1 (stereo unspecified) the results were AMA1 RON2 block 7%.
For CCN(CC)C(=O)c1ccc2nc3ccccc3nc2c1 the results were Pf growth 48h 60%, Shiga inhibitor 65*, Pf growth 96h 64%, Cycloheximide cs 30*, SARS PLP yeast 3% and AMA1 RON2 block 7%.

High-throughput results from PubChem.
